# Screens from PubChem.
# An excerpt weighted towards active compounds, which were near 0.59% of everything screened.
# DUSP3 inh – blocks human VHR1 dual specificity phosphatase. recombinant VHR phosphatase, pNPP absorbance. P51452. inhibition, % at 13.3 µM. actives 0.52% (n = 290,000); in the data active = inhibition above about 50%
# Target sequence (P51452 whole entry, looked up): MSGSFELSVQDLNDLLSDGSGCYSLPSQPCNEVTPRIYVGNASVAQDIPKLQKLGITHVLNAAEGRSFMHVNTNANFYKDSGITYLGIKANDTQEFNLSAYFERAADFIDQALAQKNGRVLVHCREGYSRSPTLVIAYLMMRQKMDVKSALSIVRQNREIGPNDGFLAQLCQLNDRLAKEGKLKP
# Mtb hypoxia inh – Mtb hypoxia fluorescent reporter inhibition; M. tuberculosis hypoxia-regulated fluorescent reporter, fluorescence; fluorescence inhibition, % (concentration not given with the values); actives 0.1% (n = 300,000); AID 1159583; in the data active = fluorescence inhibition mostly above about 23%, no sharp cut-off; inactive = mostly below about 17%
# UGM FP inh – Mtb UDP-galactopyranose mutase inhibition; inhibition, % at 10 µM; AID 504406; purified UGM, fluorescence polarization probe displacement; P9WIQ1; actives 0.06% (n = 320,000); in the data active = inhibition above about 10%, passing the limit was not always enough; inconclusive = no clear call, values can overlap the other calls
# Rv3671c protease – inhibitors of M. tuberculosis serine protease Rv3671c | P9WHR9 | AID 2606 | inhibition, % at 5.96 µM | actives 0.048% (n = 320,000); in the data active = inhibition above about 38%;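 also: extracellular domain of Rv3671c used as enzyme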
# Target sequence (P9WHR9 whole entry, looked up, the tested form may be a part): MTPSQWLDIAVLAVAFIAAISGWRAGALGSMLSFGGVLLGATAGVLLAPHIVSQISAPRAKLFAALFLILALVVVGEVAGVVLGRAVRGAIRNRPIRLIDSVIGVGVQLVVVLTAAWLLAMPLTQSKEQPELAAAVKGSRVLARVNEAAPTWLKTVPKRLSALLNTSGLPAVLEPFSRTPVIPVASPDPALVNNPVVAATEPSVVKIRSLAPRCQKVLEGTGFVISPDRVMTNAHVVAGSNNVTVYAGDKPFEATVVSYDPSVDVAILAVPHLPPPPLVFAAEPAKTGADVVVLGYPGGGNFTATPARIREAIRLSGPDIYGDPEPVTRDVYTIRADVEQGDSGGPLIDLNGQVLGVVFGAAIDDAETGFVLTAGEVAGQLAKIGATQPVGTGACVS
# Mtb betalactam – beta-lactam sensitization of Mtb H37Rv | actives 0.27% (n = 330,000) | M. tuberculosis H37Rv growth with meropenem, percent inhibition | inhibition, % at 25 µM; call rule not given here;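 also: growth measured after seven days incubation then overnight dye step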
# A number is an active result; . = inactive; ? = inconclusive; / = no result given.
SMILES,DUSP3 inh,Mtb hypoxia inh,UGM FP inh,Rv3671c protease,Mtb betalactam
Cc1ccc(S(=O)(=O)N(C)CC(=O)OCC(=O)NC(=O)Nc2ccc3c(c2)OCCO3)cc1,.,/,.,.,.
COC(=O)CSc1[nH]c2ccc(Br)cc2c1[N+](=O)[O-],.,37.3,.,.,.
CCOc1ccc(CCNC(=O)CN2C(=O)NC3(CCCc4ccccc43)C2=O)cc1OCC (stereo unspecified),/,.,.,.,.
CC/C(=N\NC(=O)C1CCCC1)c1ccc(Br)cc1,50,/,.,/,.
Cc1nn(C)cc1CN(C)C(=O)c1ccc(OC2CCN(Cc3ccccn3)CC2)cc1,.,.,.,.,.
COc1cc(/C=N/NC(=O)CCC(=O)Nc2ccc(C)cc2)ccc1O,52,/,.,.,.
Nc1c(C(=O)NCC2CCCO2)sc2nc3c(c(-c4ccco4)c12)CC/C3=C\c1ccco1 (stereo unspecified),100.7,.,/,/,/
CC(C)OCCCn1c(=O)c2ccccc2n2c(CCC(=O)NC3CCN(Cc4ccccc4)CC3)nnc12,53,.,.,.,.
COc1cc(CO)ccc1Oc1nnnn1-c1ccc(C(N)=O)cc1,.,.,.,.,.
COc1ccc2c(c1)CCc1c(C(=O)N(C)c3ccccc3)noc1-2,54.4,.,.,.,.
O=C1NC(=Nc2ccccc2)SC1=Cc1cccn1-c1ccccc1,/,.,/,/,/
O=C(Cn1nc(C(F)(F)F)c2c1CCC2)Nc1ccccc1C(F)(F)F,.,/,.,.,.
O=C(CCl)Nc1cccc2ncccc12,.,.,.,.,.
COc1ccccc1NS(=O)(=O)c1cccc(C(=O)N/N=C/c2ccc(OCC(=O)O)cc2)c1,.,/,.,.,.
O=C(CNC(=O)c1ccc2c(c1)OCCO2)N=Nc1c(O)[nH]c2ccccc12,.,.,.,.,.
CC(C)N(Cc1cnn(C)c1)C(=O)c1ccc(OC2CCN(Cc3ccccn3)CC2)cc1,57,.,.,.,.
CN1CCN(NC(=O)CN2C(=O)S/C(=C\c3c(Cl)cccc3Cl)C2=O)CC1,.,.,.,.,.
CC(C)OCC1Cn2c(nc3c2c(=O)n(C)c(=O)n3C)O1 (stereo unspecified),.,.,.,.,.
C=CCOc1ccccc1CN1CCSCC1,.,.,.,.,.
C=CCc1cccc2cc(C(=O)Nc3ccc(CC(=O)O)cc3)c(=O)oc12,52,.,.,.,.
COc1ccc(N=Cc2c(O)n(-c3cccc(C)n3)c(=O)c3ccccc23)c(OC)c1,.,.,20,.,.
Cc1cccc(/C=C\c2nc3ccccc3c(=O)[nH]2)c1,.,.,.,.,.
O=C(Nc1ccc2c(c1)C(=O)N(C1CCCCC1)C2=O)C1CCCO1 (stereo unspecified),.,.,.,.,.
CSc1nc(-c2ccc(C)cc2)nc(C(Cl)Cl)n1,.,78,.,.,.
COc1ccc(CN(C)CC(=O)Nc2ccc(SC(F)F)cc2)cc1OC,.,.,.,.,.
SMILES,DUSP3 inh,Mtb hypoxia inh,UGM FP inh,Rv3671c protease,Mtb betalactam
Fc1cccc(CNCc2ccc3c(c2)OCO3)c1,.,.,.,.,.
COc1ccc(C)cc1S(=O)(=O)NCCN1CCOCC1,.,.,.,.,.
O=C(CCSCc1ccccc1Cl)NCc1ccco1,.,.,.,.,.
O=C(O)CC(C(=O)O)N1C(=O)/C(=C/C=C/c2ccco2)SC1=S (stereo unspecified),54,.,.,.,.
CSc1ccccc1OCc1cc(C(=O)NC2CCc3ccccc32)no1 (stereo unspecified),51.3,.,.,.,.
CC(=O)c1ccc(OCc2cc(C(=O)N(C)Cc3ncc(C)[nH]3)no2)cc1,.,.,.,/,.
CCSc1nc(-c2ccccc2)nc(C(Cl)Cl)n1,.,/,.,.,.
CCC1CCCCN1CCCNC(=O)Cn1cc2c(n1)-c1c(oc(C(=O)N3CCCC3)c1C)CC2 (stereo unspecified),56,.,.,.,.
COc1ccc(C(=O)NCC(=O)N2CCN(C(=O)c3ccco3)CC2)cc1[N+](=O)[O-],/,.,11,.,.
COc1ccc(OC)c(CNC(=O)C2CCN(S(=O)(=O)N3CCCCC3)CC2)c1,51,.,.,.,.
Cc1scc(C(=O)NCc2ccco2)c1-c1ccccc1,.,.,.,.,.
CC(=O)NNC(=O)c1[nH]c2ccc(Br)cc2c1-c1ccccc1,.,.,.,/,.
CC(C)CNC(=O)COC(=O)c1ccc(Cl)c(S(N)(=O)=O)c1,.,/,.,.,.
Cc1oc(-c2ccccc2Cl)nc1CS(=O)CC(=O)NCCCN1CC(C)CC(C)C1 (stereo unspecified),52,/,.,.,.
CN(CC(=O)NC(=O)NCc1ccccc1)Cc1ccc(Cl)c(Cl)c1,.,.,.,.,.
O=C(CN1C(=O)C2C3C=CC(C4CC34)C2C1=O)Nc1cccc2ncccc12 (stereo unspecified),53.0,.,.,.,.
CC(C)S(=O)(=O)C1=NSC2=NC(=O)/C(=C\c3ccc(OC(=O)c4ccco4)cc3)C(=N)N21,.,.,.,.,.
O=C(Nc1ccccc1F)Nc1ccccc1OC(F)F,56.3,.,.,.,.
COc1ccc2oc(=N)c(C(=O)Nc3ccc(F)cc3)cc2c1,.,.,.,.,.
CN1C(=O)/C(=C/c2ccc(N3CCCCCC3)o2)C(=O)NC1=S,.,45,.,.,.
Cc1cc(OCC(=O)NC2CC(C)(C)NC(C)(C)C2)c2c(C)cc(=O)oc2c1,56,.,.,.,.
Cc1cc(C(=O)c2ccc(Cl)cc2)c(NC(=O)CCl)s1,.,.,.,.,.
CN(C)S(=O)(=O)N(CC(=O)N1CCN(c2ccccc2F)CC1)c1ccccc1,.,.,.,.,.
O=C(CCN1C(=O)/C(=C/c2ccc(Cl)cc2)SC1=S)NC1C=CS(=O)(=O)C1 (stereo unspecified),.,.,.,.,.
NNC(=O)c1sccc1OCc1ccc(F)cc1,55,.,.,.,.
SMILES,DUSP3 inh,Mtb hypoxia inh,UGM FP inh,Rv3671c protease,Mtb betalactam
O=c1[nH][nH]c(C(F)(F)F)c1C=Nc1ccccc1,.,.,.,.,.
CC1=C(C(=O)Nc2ccc(CC(=O)NCc3ccccc3C)cc2)SCCO1,.,.,.,.,.
O=C1NN(c2cccc(Br)c2)C(=O)/C1=C/c1ccc(-c2cc([N+](=O)[O-])ccc2O)o1,91,.,.,.,.
CCCC(=O)Nc1ccc(Cc2ccc(NC(=O)CCC)c(C(=O)O)c2)cc1C(=O)O,.,.,11,.,.
Cc1cc(C)c(-c2csc(NC(=O)/C=C/c3cccs3)n2)c(C)c1,52.9,.,.,.,.
O=C(NCCN1CCOCC1)c1cc([N+](=O)[O-])ccc1Cl,50,.,.,.,.
Cn1cnc(S(=O)(=O)N2CCN(c3cccc(C(F)(F)F)c3)CC2)c1,50.4,.,.,.,.
CCOC(=O)/C(C#N)=C/Nc1cc(OC)ccc1OC,.,.,.,.,.
COc1cc(C(=O)Nc2cc(S(=O)(=O)N3CCOCC3)ccc2N2CCOCC2)ccc1OC(F)F,/,23,/,/,/
Brc1ccc(/C=N/c2nc3ccccc3n2CCN2CCOCC2)cc1,.,/,17.0,.,.
NC(=O)N/N=C/c1coc2ccc3ccccc3c2c1=O,.,/,.,.,.
COc1cc(/C=C(\C#N)C(=O)Nc2cccc(C(=O)O)c2)ccc1OCc1ccc(C)cc1,.,.,.,.,.
